# Data taken from PubChem BioAssay.
# Unmarked numbers belong to inactive results. Some of the results follow. Activity calls are given as the source filed them.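 The calls were made as follows, unless noted: active = inhibition above the mean plus 3 SD of solvent-only control wells, limit set per screening run (cut at about 16% in these data); inactive = the rest.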
# Key:
# [1] = STAT1 signaling activators, confirmation, cell-based, HTS, luciferase reporter (AID 1262;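 active = activation above a set limit carried over from the earlier primary STAT1 screen, cut at about 140% in these data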;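 also: simple ratio to median IFN-gamma plus DMSO wells so 0% means no light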); conditions: NIH 3T3 STAT1-luciferase reporter, IFN-gamma potentiation, luminescence; at 5.7 µM; hits give high values; 100% = IFN-gamma EC80 alone, no compound
# [2] = NF-kB reporter activators, TNF-alpha stimulated, counter-screen for STAT1 activator project, cell-based, HEK293T, luciferase luminescence (AID 1306;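 active = activation above the mean of solvent-only control wells plus 3 SD, set per campaign, cut at about 130% in these data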;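 also: TNF-alpha given at a submaximal dose yielding about 80% of full reporter signal; values are well signal over median control so 100% means no change and 0% no light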); conditions: at 5.7 µM, hits give high values, 100% = TNF-alpha with vehicle only
# [3] = target: Signal transducer and activator of transcription 3 (Homo sapiens) (UniProt P40763); assay: STAT3 reporter activation by STAT1 hits, confirmation, counter-screen for STAT1 activator project, U3A cells, luciferase, luminescence (AID 1316;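 active = activation above the solvent-only control well mean plus 3 SD, set per plate batch, cut at about 110% in these data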;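 also: 0% = no luminescence and 100% = median IL-6 plus DMSO wells; higher means more STAT3 reporter activation so hits are non-selective activators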); conditions: IL-6, luminescence, at 5.7 µM, hits give high values, 100 = IL-6 alone, no compound effect, cells lack STAT1
# [4] = system: DAF-12 nuclear receptor (Heterodera glycines), GAL4-LBD fusion; assay: H. glycines DAF-12 receptor agonists, confirmation, cell-based, luminescence, HEK293, GAL4-LBD fusion (AID 743050;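 active = mean activation over triplicate wells above the hit cutoff derived from the earlier primary screen, cut at about 11% in these data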;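 also: 0% = DMSO low control and 100% = 2 mM sodium butyrate high control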); conditions: HEK293 GAL4-hgDAF12 luciferase reporter, agonist mode; at 6.8 µM; hits give high values; percent of butyrate response
# [5] = target: Oxysterols receptor LXR-beta (Homo sapiens) (UniProt P55055); assay: LXR agonists, Gal4 luciferase reporter, confirmation, counter-screen for hgDAF-12 agonist project, cell-based, luminescence, HEK293, H. glycines campaign (AID 743051;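 active = mean activation of the triplicate above a set limit carried over from the primary screen, none filed active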); conditions: 24 h, at 6.8 µM, hits give high values
# [6] = STAT3 reporter inhibitors, retest of hits, confirmation, U3A cells, luciferase, luminescence (AID 1265;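 active = inhibition above the hit cutoff computed for the primary STAT3 screen, cut at about 44% in these data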;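 also: 0% = IL-6 plus DMSO and 100% = IL-6 plus nifuroxazide control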); conditions: IL-6 STAT3 luciferase reporter, at 5.7 µM, hits give high values, cell line lacks STAT1
# [7] = NF-kB reporter inhibitors in human cells, confirmation, counter-screen for STAT3 inhibitor project, cell-based, HEK293T, luciferase, TNF-alpha stimulus (AID 1308;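 active = inhibition above the mean of solvent-only control wells plus 3 SD, cutoff set per campaign, cut at about 13% in these data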;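 also: 0% = TNF-alpha with DMSO and 100% = TNF-alpha with MG high control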); conditions: TNF-alpha induced, at 5.7 µM, hits give high values
# [8] = STAT1 reporter inhibitors, IFN-gamma induced, confirmation, counter-screen for STAT3 inhibitor project, cell-based, NIH 3T3, luciferase luminescence (AID 1317); conditions: NIH 3T3 STAT1-luciferase reporter, at 5.7 µM, hits give high values;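 also: 0% = DMSO with IFN-gamma and 100% = nifuroxazide control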
# [9] = target: Platelet-activating factor acetylhydrolase (Homo sapiens) (UniProt Q13093); assay: pPAFAH (PLA2G7) enzyme inhibitors, confirmation, biochemical, fluorescence polarization, human (AID 463230;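 active = mean inhibition of the triplicate above the hit cutoff set for the earlier primary screen, cut at about 25% in these data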;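 also: 0% = enzyme with DMSO and 100% = wells lacking pPAFAH enzyme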); conditions: recombinant pPAFAH, FP-Rh probe fluorescence polarization; at 3.39 µM; hits give high values
# [10] = growth loss of phage-infected E. coli expressing H. pylori AddAB, confirmation, AddAB inhibitor project, absorbance, E. coli V3065, T4 phage, triplicate (AID 488942;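 active = mean inhibition above a set limit taken from the earlier primary screen, cut at about 13% in these data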;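 also: higher means less bacterial growth since AddAB block lets phage replicate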); conditions: OD, at 11.9 µM, hits give high values, T4 phage with gene 2 nonsense mutations
# [11] = growth loss of RecBCD+ E. coli with mutant T4 phage, counter-screen for AddAB inhibitor project, absorbance, V66 E. coli (AID 488955;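 active = mean inhibition above the mean of solvent-only control wells plus 3 SD, cut at about 4% in these data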;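 also: optical density read after an 18 h incubation at 37 °C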); conditions: OD growth, at 11.9 µM, hits give high values
# [12] = bacterial viability inhibition counter-screen, confirmation, counter-screen for AddAB inhibitor project, absorbance (AID 488956; in the data active = inhibition above about 25%); conditions: absorbance (AddAB counterscreen), at 11.9 µM, hits give high values
# [13] = target: Nuclear receptor coactivator 3 (Homo sapiens) (UniProt Q9Y6Q9); assay: SRC3 coactivator transcriptional activity inhibitors, confirmation, cell-based, luminescence, quadruplicate (AID 588792;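 active = mean inhibition over 43.08%, the solvent-only control mean plus 3 SD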;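 also: 0% = DMSO treated cells and 100% = gossypol at 36 µM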); conditions: HEK293 GAL4-SRC3 luciferase reporter, at 3.6 µM, hits give high values
# [14] = system: transactivating tegument protein VP16 (Human herpesvirus 1), Gal4-VP16 luciferase reporter; assay: VP16 transactivation inhibitors, counter-screen for SRC3 inhibitor project, cell-based, luminescence, high throughput (AID 588794; in the data active = inhibition above about 30%); conditions: mammalian cells, VP16-driven luciferase reporter luminescence; at 3.6 µM; hits give high values
# [15] = target: Nuclear receptor coactivator 1 (Homo sapiens) (UniProt Q15788); assay: SRC1 coactivator transcriptional activity inhibitors, confirmation, cell-based, luminescence, quadruplicate (AID 588820;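 active = mean inhibition above 46.68%, the untreated control wells mean plus 3 SD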;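 also: 0% = DMSO wells and 100% = gossypol 36 µM treated wells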); conditions: HEK293 GAL4-SRC1 luciferase reporter, at 3.6 µM, hits give high values
# [16] = VP16 transactivation inhibitors, counter-screen for SRC1 inhibitor project, cell-based, luminescence, high throughput (AID 588824; in the data active = inhibition above about 25%); conditions: cell-based VP16 transactivation luciferase luminescence; at 3.6 µM; hits give high values
# [17] = target: Photoreceptor-specific nuclear receptor (Homo sapiens) (UniProt Q9Y5X4); assay: NR2E3 agonist confirmation in cells, cell-based, luminescence, CHO-S two-hybrid (AID 624378;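 active = average inhibition above a cutoff equal to the mean inhibition of all tested compounds plus one SD, cut at about 70% in these data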;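 also: 0% = DMSO in NR2E3 cells and 100% = DMSO in cells lacking NR2E3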); conditions: CHO-S mammalian two-hybrid NR2E3-NCOR, luciferase luminescence; at 3.98 µM; hits give high values
# [18] = GAL4-VP16 reporter modulators, confirmation, counter-screen for NR2E3 agonist project, cell-based, luminescence, CHO-S, high throughput (AID 624379;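 active = mean inhibition above a cutoff equal to the average over all tested compounds plus one standard deviation, cut at about 70% in these data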;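 also: 0% = DMSO with VP16-transfected cells and 100% = DMSO with cells lacking VP16; higher means less reporter light so more repression of VP16 activity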); conditions: CHO-S GAL4-VP16 luciferase reporter, at 3.98 µM, hits give high values
# [19] = StAR promoter reporter inhibitors, counter-screen for LRH-1 inverse agonist project, cell-based, luminescence, high throughput (AID 651611; in the data active = inhibition above about 28%); conditions: StAR promoter luciferase reporter counterscreen, at 3.6 µM, hits give high values
# [20] = target: Nuclear receptor subfamily 5 group A member 2 (Homo sapiens) (UniProt O00482); assay: LRH-1 (NR5A2) inverse agonists, retest, confirmation, cell-based, luminescence (AID 651613; in the data active = inhibition above about 42%;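 also: HEK293T cells co-transfected with LRH-1 and StAR promoter luciferase reporter; 0% = vehicle wells and 100% = parental cells lacking receptor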); conditions: cell-based LRH-1 luciferase reporter, inverse agonism; at 3.6 µM; hits give high values
# [21] = target: Steroidogenic factor 1 (Homo sapiens) (UniProt Q13285); assay: SF1 (NR5A1) inverse agonists, counter-screen for LRH-1 inverse agonist project, cell-based, luminescence, high throughput (AID 651614; in the data active = inhibition above about 44%;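 also: cells cotransfected with StAR promoter reporter and SF1 expression vector; 0% = vehicle on cells with receptor and 100% = vehicle on cells lacking receptor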); conditions: cell-based SF1 luciferase reporter, at 3.6 µM, hits give high values
# [22] = VP16 transactivation reporter inhibitors, counter-screen for LRH-1 inverse agonist project, cell-based, luminescence, high throughput (AID 651615; in the data active = inhibition above about 33%); conditions: Gal4-VP16 luciferase reporter cells, at 3.6 µM, hits give high values
# [23] = Gal4-VP16 luciferase reporter inhibitors, counter-screen for COUP-TFII antagonist project, cell-based, luminescence, HEK293 (AID 687007; in the data active = inhibition above about 13%); conditions: at 8.5 µM, hits give high values
# [24] = target: COUP transcription factor 2 (Homo sapiens) (UniProt P24468); assay: NR2F2 transcriptional activity inhibitors, confirmation, cell-based, luciferase reporter, HEK293, triplicate (AID 687008;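 active = mean inhibition over three repeats above a set limit taken from the earlier primary screen, cut at about 38% in these data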;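 also: 100% = cells given the luciferase reporter alone without the COUP-TF2 vector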); conditions: HEK293 NGFI-A luciferase reporter, luminescence; at 8.5 µM; hits give high values
# [25] = target: Neuropeptide Y receptor type 2 (Homo sapiens) (UniProt P49146); assay: NPY-Y2 potentiators or agonists, confirmation, cell-based (AID 1539; in the data active = activation above about 33%); conditions: cell-based NPY-Y2 potentiator/agonist assay; at 3.6 µM; hits give high values
# [26] = target: Neuropeptide Y receptor type 1 (Homo sapiens) (UniProt P25929); assay: NPY-Y1 potentiators or agonists, counter-screen for NPY-Y2 potentiator project, cell-based, fluorescence (AID 1651; in the data active = activation above about 45%;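 also: cells stimulated with submaximal NPY then isoproterenol with phosphodiesterase inhibitor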); conditions: Y1 HEK293-CNG cells, membrane potential fluorescence; at 3.6 µM; hits give high values
# [27] = target: Neuropeptide Y receptor type 1 (Homo sapiens) (UniProt P25929); assay: NPY-Y1 direct agonists, selectivity assay for NPY-Y2 potentiator project, cell-based, fluorescence (AID 1702;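 active = activation above the mean of DMSO-only control wells plus 3 SD, cut at about 18% in these data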;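 also: cells stimulated with 1 µM isoproterenol plus the PDE inhibitor Ro 20-1724; 0% = isoproterenol with DMSO and no NPY and 100% = 40 nM NPY; Y1 agonists lower the membrane potential dye signal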); conditions: HEK293 Y1-CNGC, membrane potential fluorescence, agonism; at 3.6 µM; hits give high values
# [28] = CNGC cAMP sensor activity inhibitors, counter-screen for NPY-Y2 potentiator project, cell-based, HEK293-CNG parental, membrane potential fluorescence (AID 1703;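 active = inhibition above the control-well mean plus 3 SD of those wells, cut at about 22% in these data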;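 also: 0% = DMSO with isoproterenol and 100% = DMSO without isoproterenol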); conditions: isoproterenol cAMP, at 3.6 µM, hits give high values
# [29] = target: Neuropeptide Y receptor type 2 (Homo sapiens) (UniProt P49146); assay: NPY-Y2 direct agonists, counter-screen for NPY-Y2 potentiator project, cell-based, fluorescence (AID 1710;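 active = activation above the mean of solvent-only control wells plus 3 SD, cut at about 10% in these data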;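 also: cells stimulated by isoproterenol with no NPY added so direct agonism is tested; 0% = DMSO with isoproterenol alone and 100% = NPY at EC100 plus isoproterenol; agonism lowers probe fluorescence through less cAMP and CNG channel opening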); conditions: HEK293 Y2/CNGC cells, membrane potential fluorescence, agonist mode; at 3.6 µM; hits give high values
# [30] = target: Insulin-degrading enzyme (Homo sapiens) (UniProt P14735); assay: human IDE inhibitors in live cells, confirmation, fluorescence polarization, HEK cells, FAbetaB substrate (AID 435028;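 active = mean inhibition across triplicate wells above the cutoff set by the earlier primary insulin-degrading enzyme screen, cut at about 16% in these data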;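 also: 0% = DMSO wells and 100% = 60 µM reference IDE inhibitor Ii1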); conditions: FAbetaB cleavage, at 5.59 µM, hits give high values
# [31] = cytotoxicity in HEK cells, cytotoxicity control for IDE inhibitor project, cell-based, luminescence (AID 449730; in the data active = inhibition above about 22%;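 also: 0% = vehicle wells and 100% = reference cytotoxic drug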); conditions: HEK293 cytotoxicity, ATP luminescence; at 5.59 µM; hits give high values
# Chain of Oxysterols receptor LXR-beta (Homo sapiens) (P55055 whole entry, looked up, the tested form may be a part): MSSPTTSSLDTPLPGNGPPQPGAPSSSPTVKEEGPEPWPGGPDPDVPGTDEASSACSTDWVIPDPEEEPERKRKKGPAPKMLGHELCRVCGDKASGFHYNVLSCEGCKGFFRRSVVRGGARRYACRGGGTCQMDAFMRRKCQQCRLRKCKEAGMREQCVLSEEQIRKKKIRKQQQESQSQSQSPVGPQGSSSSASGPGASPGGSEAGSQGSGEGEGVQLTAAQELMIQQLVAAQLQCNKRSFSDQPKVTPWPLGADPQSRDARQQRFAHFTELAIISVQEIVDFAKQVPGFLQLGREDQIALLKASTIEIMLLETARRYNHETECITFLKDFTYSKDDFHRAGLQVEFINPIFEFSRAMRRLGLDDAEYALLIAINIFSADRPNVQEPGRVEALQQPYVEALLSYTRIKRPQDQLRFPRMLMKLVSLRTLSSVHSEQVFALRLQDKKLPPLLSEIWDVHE
# Chain of COUP transcription factor 2 (Homo sapiens) (P24468 whole entry, looked up): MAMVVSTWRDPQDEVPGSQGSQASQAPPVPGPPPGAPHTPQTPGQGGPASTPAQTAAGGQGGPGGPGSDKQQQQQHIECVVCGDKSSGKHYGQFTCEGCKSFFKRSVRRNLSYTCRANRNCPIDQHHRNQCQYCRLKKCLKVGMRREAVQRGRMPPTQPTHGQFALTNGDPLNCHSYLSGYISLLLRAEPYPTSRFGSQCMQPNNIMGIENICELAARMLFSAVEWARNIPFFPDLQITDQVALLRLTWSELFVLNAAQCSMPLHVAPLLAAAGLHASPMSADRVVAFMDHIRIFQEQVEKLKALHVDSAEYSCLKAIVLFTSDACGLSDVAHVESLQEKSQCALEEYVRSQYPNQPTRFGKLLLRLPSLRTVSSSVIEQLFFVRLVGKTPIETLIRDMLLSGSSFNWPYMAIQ
# Chain of Neuropeptide Y receptor type 2 (Homo sapiens) (P49146 whole entry, looked up): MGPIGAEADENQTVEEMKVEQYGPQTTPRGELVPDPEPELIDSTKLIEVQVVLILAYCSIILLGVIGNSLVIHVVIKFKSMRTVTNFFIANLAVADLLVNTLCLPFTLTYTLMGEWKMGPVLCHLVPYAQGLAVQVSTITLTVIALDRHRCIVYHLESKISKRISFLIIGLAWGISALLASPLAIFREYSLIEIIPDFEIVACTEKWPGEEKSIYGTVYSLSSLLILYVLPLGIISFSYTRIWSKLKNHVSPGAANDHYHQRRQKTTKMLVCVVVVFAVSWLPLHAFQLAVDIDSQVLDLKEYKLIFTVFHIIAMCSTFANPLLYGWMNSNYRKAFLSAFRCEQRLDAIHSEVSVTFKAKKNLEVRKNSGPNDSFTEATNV
# Chain of Neuropeptide Y receptor type 1 (Homo sapiens) (P25929 whole entry, looked up): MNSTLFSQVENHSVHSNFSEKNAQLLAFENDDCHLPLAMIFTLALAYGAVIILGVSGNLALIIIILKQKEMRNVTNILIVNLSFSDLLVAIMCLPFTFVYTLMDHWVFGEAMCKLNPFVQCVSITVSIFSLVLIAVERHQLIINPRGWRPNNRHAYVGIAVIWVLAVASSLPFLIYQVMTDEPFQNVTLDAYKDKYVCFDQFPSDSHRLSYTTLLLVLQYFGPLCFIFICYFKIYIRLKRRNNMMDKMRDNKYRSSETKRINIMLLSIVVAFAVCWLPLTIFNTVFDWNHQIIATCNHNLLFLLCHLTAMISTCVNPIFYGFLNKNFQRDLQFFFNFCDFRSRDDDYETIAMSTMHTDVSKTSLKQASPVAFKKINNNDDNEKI
# Chain of Photoreceptor-specific nuclear receptor (Homo sapiens) (Q9Y5X4 whole entry, looked up, the tested form may be a part): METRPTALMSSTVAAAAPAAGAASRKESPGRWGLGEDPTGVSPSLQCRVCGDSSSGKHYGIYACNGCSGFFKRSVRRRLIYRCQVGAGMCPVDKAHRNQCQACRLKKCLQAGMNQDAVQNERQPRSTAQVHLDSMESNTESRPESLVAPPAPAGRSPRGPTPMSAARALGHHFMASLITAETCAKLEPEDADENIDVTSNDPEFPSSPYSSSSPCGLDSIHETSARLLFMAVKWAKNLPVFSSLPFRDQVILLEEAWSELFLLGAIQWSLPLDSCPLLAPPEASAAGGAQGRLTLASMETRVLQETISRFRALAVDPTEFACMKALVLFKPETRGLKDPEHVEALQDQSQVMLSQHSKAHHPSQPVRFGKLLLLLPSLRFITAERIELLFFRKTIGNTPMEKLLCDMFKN
# Chain of Nuclear receptor subfamily 5 group A member 2 (Homo sapiens) (O00482 whole entry, looked up): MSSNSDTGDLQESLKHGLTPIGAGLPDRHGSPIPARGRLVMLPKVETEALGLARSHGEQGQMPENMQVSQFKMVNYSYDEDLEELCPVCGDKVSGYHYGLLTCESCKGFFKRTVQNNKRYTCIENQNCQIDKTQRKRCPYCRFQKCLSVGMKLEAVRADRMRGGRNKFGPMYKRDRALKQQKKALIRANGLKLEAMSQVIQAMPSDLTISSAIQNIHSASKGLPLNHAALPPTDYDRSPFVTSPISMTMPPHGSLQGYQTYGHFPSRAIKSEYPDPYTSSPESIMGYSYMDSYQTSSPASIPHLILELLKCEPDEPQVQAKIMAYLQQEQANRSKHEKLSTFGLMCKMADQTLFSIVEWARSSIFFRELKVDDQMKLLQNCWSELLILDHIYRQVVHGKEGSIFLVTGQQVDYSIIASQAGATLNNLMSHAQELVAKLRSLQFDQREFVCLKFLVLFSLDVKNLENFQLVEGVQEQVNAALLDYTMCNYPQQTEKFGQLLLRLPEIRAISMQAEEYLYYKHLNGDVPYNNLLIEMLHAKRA
# Chain of Platelet-activating factor acetylhydrolase (Homo sapiens) (Q13093 whole entry, looked up): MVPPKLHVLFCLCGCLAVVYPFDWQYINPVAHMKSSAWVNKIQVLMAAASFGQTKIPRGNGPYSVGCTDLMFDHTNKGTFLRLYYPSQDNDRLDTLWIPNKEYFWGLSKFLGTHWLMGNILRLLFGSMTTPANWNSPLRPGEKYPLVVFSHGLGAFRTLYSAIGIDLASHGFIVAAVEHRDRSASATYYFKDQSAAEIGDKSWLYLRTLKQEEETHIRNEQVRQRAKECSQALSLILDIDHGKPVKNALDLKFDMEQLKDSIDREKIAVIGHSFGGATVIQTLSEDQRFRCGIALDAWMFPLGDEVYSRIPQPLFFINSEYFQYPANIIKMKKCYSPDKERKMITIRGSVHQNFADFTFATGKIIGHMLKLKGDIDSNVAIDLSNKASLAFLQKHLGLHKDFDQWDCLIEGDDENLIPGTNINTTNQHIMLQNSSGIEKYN
# Chain of Steroidogenic factor 1 (Homo sapiens) (Q13285 whole entry, looked up, the tested form may be a part): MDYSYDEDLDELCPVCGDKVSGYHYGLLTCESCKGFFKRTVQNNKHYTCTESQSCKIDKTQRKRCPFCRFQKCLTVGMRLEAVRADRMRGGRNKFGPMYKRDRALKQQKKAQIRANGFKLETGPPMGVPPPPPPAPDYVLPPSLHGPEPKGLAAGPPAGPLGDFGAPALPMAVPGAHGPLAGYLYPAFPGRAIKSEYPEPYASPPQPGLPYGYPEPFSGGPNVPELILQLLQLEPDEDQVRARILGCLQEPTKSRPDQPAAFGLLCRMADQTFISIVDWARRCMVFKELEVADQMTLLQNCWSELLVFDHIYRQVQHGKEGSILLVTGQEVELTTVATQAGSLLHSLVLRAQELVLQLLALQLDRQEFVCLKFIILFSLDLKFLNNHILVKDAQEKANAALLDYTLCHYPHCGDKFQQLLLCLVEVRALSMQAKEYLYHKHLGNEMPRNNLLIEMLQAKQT
# Chain of Nuclear receptor coactivator 1 (Homo sapiens) (Q15788 whole entry, looked up, the tested form may be a part): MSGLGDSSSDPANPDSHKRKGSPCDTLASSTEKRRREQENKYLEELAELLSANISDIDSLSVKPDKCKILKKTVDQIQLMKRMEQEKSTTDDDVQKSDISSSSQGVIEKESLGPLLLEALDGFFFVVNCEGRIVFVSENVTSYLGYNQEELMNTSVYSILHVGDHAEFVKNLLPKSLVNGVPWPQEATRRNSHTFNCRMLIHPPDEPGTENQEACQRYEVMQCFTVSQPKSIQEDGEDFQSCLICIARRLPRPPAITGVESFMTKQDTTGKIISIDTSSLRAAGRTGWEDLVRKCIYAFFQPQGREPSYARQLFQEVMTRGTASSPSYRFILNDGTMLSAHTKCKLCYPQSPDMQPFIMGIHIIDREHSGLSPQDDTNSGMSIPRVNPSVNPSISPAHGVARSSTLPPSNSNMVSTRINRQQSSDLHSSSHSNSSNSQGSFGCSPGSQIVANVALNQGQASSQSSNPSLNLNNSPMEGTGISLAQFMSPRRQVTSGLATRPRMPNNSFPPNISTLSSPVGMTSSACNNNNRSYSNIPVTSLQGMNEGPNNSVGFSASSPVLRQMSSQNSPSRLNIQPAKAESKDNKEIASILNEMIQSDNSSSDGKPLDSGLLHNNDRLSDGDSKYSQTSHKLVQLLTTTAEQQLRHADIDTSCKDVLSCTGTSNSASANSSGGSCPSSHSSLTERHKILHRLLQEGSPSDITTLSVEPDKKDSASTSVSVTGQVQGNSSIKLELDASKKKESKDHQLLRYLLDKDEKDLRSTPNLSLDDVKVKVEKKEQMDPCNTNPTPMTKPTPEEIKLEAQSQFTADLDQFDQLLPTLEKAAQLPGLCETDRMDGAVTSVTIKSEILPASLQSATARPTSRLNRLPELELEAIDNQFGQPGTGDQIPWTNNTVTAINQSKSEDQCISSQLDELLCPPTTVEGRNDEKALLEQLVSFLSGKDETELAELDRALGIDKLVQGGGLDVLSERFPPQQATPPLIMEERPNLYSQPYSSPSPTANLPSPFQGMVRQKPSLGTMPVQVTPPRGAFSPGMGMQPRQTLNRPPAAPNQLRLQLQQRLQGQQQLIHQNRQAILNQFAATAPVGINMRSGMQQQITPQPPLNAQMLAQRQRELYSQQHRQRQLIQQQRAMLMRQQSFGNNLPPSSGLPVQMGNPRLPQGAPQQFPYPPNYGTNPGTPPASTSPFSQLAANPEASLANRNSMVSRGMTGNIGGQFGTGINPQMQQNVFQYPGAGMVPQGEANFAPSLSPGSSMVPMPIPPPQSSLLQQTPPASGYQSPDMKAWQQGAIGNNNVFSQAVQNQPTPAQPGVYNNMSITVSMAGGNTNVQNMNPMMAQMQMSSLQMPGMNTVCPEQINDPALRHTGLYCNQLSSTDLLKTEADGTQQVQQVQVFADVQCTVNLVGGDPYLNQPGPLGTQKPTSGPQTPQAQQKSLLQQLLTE
structure (smiles),measurement,setting,value
O=C(Nc1ccc(-c2nnc(-c3ccccc3)o2)cc1)C1CCCO1 (configuration not stated),activation (% of control),[1],207% (active)
same,activation (% of control),[2],122%
same,activation (% of control),[3],123% (active)
same,activation,[4],15.9% (active)
same,activation,[5],0.9%
CCOc1cccc(/C=C/c2ccc3ccccc3n2)c1OC(C)=O,inhibition,[6],-2.03%
same,inhibition,[7],-34.1%
same,inhibition,[8],-15.3%
Cc1ccc(-c2cc(C(=O)N/N=C/C=C/c3ccco3)c3ccccc3n2)cc1C,inhibition,[6],-39.2%
same,inhibition,[7],12.6%
same,inhibition,[8],-40.9%
CCN1/C(=C\c2ccc3ccccc3[n+]2CC)Sc2cc(C)ccc21,inhibition,[6],86.2% (active)
same,inhibition,[7],33.4% (active)
same,inhibition,[8],19% (active)
same,inhibition,[9],2.61%
same,inhibition,[10],34.1% (active)
same,inhibition,[11],5.58% (active)
same,inhibition,[12],16.1%
same,inhibition,[13],35.8%
same,inhibition,[14],70.5% (active)
same,inhibition,[15],32.7%
same,inhibition,[16],67.9% (active)
same,inhibition,[17],98.3% (active)
same,inhibition,[18],87.5% (active)
same,inhibition,[19],59.5% (active)
same,inhibition,[20],107% (active)
same,inhibition,[21],86.4% (active)
same,inhibition,[22],83.4% (active)
same,inhibition,[23],10.8%
same,inhibition,[24],66.5% (active)
NC(=O)Cc1ccc2sc(-c3ccccc3)nc2c1,activation (% of control),[1],203% (active)
same,activation (% of control),[2],126%
same,activation (% of control),[3],108%
same,activation,[4],17.4% (active)
same,activation,[5],0.66%
CCSc1nnc(NC(=O)c2ccc(C)cc2)s1,inhibition,[6],21.2%
same,inhibition,[7],-24.2%
same,inhibition,[8],-63%
same,activation,[25],-4.89%
same,activation,[26],-0.65%
same,activation,[27],-1.02%
same,inhibition,[28],-0.46%
same,activation,[29],-10.9%
same,activation,[4],17.3% (active)
same,activation,[5],0.93%
CC(C)OCCCNc1ncnc2c1[nH]c1ccc(F)cc12,inhibition,[6],78.6% (active)
same,inhibition,[7],33.4% (active)
same,inhibition,[8],31.1% (active)
same,inhibition,[30],17.2% (active)
same,inhibition,[31],75.2% (active)
same,inhibition,[17],96.7% (active)
same,inhibition,[18],81.3% (active)
same,inhibition,[23],-32.6%
same,inhibition,[24],63.3% (active)
O=c1c2c(nc3n1CCCCC3)sc1c(O)cccc12,inhibition,[6],45.2% (active)
same,inhibition,[7],-0.37%
same,inhibition,[8],3.33%
CN(C)c1ccnc2sc(C(=O)c3ccccc3)c(N)c12,activation (% of control),[1],188% (active)
same,activation (% of control),[2],126%
same,activation (% of control),[3],109%
same,activation,[4],14.2% (active)
same,activation,[5],0.47%
